tested on: LXRa homodimer (NR concentration 270 nM); test: PBM binding z-score (relative to random genomic background probes); higher = stronger binding; sequences stand for … in GC…GCGATTGACAGCGTAGAATGAAGG
Method in brief: (§1)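 Binding z-scores were set against random background probes. The data came from custom Agilent 4×180K protein-binding microarrays carrying double-stranded probes with 34-nt variable regions, incubated 1 h with ligand-free nuclear receptor dimers. Partner-specific antibodies detected binding, and scanned fluorescence was regression-normalized.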

| Sequence | PBM binding z-score |
| --- | --- |
| CCTACAGGGCCATTCAGAGGTCATTGATCATATG | 6.45 |
| CGAACTAGCTCATTGACAGGACAGTGAATAGTAA | 0.0523 |
| GGAACGAGGGCATTCGGGTTGATAGCATGGCGAT | -0.291 |
| CTCGAAAGGTCCTGCTCAGGTGAGTATACCAAAC | -0.23 |
| AGAATGAGGATATACGTAGATCAGGGAAGAAAGT | -0.354 |
| ATCGAAAGGTCTAGGTGAGTATAGAGAAAGGGAA | 0.254 |
| TTACCAAGGTGAGCTGAGGTCGTTGATCCAACTC | -0.429 |
| GATACAGAGTCAAGGCCAGAGTACGCGTATTGAT | -0.531 |
| CGTCCAAGGTCAGAGAGATCAGTGAATGCCGAGT | 0.0283 |

tested on: LXRb:RXRa (NR concentration 270 nM, RXRa partner concentration 90 nM); test: as above
Method in brief: as §1

| Sequence | PBM binding z-score |
| --- | --- |
| CAAACTAGGTTAAGAGGTCAAAGTCCGCTTCCCG | 4.8 |
| CGTCCAAGGTCAGCAGGTCCGTGAAAGCGACGTG | 2.19 |
| CGTCATAGTTCAACTAAGGTAACGTAAAGCACGC | 2.13 |
| ACCTCTAGGTAAAAGTTCAGTGAATCCCGAGGAT | 0.401 |
| GCATATAGGTAATACAAGGTGAAAGCCCGATTGT | 0.494 |
| CGAACTAGGTCATTGACAGTACAGTGAATAGTAA | 2.02 |
| AGTCAAAGTTCATTAGGTAACGTAAGATTCAGCT | 3.29 |
| TCTTGTAGATCAACCGGAGGTTAAGAAAGATCGA | 1.17 |
| CGAACTAGGTCAGAACAGGCCAGTGAAGGATGAT | 0.231 |
| ATCTCTAGGTAAGACTCAGTTCAGTTAAGAACGC | 0.321 |
| AGAATGAGCTTACCAAAGATCAGGGAAACGCTTG | -0.523 |
| GATACAGGATCAAGGCCAGAGTACGCGTATTGAT | -0.535 |
| CGAACTAGGTCAGAACAGGACTGTGAAGGATGAT | 0.252 |
| GCTGCTAGGGCAACTGATGGTCAGCTAAAGCTCG | -0.846 |
| CTCGAAAGGTCGTGCTCGGGTGAGTATACCAAAC | 3.32 |
| GCTTGTAGATCAAGGTTAAGACAGACTAAGCTAA | 0.486 |
| TCTATTAGCTGATTAGGGCAACCGAAACAGCGGA | -0.12 |
| ACTTACGGGTCAAAGAGGTTATAGCACGCGTATA | 4.61 |
| TCTAGTTGGTCAAAGGACACACACTCGAAATGCG | 1.05 |
| GCTGCTAGCTCAGGTTGGTCAGCTAACGGGTACG | -0.935 |

| Sequence | PBM binding z-score |
| --- | --- |
| GCTGCTAGGTCAACTGATGGGCAGCTAAAGCTCG | 1.48 |
| CGGACTGGGGCATAAGGTTACCATAAGCCAGCCC | 1.11 |
| CCTACTGGGCCAAAGGTCATTGCTTCCAATGCTC | 4.86 |
| TCTATCAGTTGATTAGGGCAACCGAAACAGCGGA | 0.101 |
| TCGAGTAGGTGAGGGGCATTCAGAATGGCGTCGA | 1.21 |
| CCGAATGGGGCATAAGGTTACCATAAGCCAGCCC | 0.966 |
| CGTCCAAGGTCAATGCTAGGTCCGTGAAAGCATT | 3.53 |
| CCGACTGGGGCAGAAAGGTTATCATACCATCCGG | 0.849 |
| AGAATGAGGTTACCAAAGAGCAGGGAAACGCTTG | 2.41 |
| TCTTGTAGAGCAGCAGGTTAAGAAAGCTGGCCAA | -0.257 |
| CAAACTAGATCACAGAGGTCAAAGTCCGTGCGTA | 5.22 |
| CCTACAGGGCCATTCAGAGGTCATTGATCATATG | 3.82 |
| CGAACTAGCTCATTGACAGGACAGTGAATAGTAA | -0.29 |
| GGAACGAGGGCATTCGGGTTGATAGCATGGCGAT | 0.287 |
| CTCGAAAGGTCCTGCTCAGGTGAGTATACCAAAC | 0.151 |
| AGAATGAGGATATACGTAGATCAGGGAAGAAAGT | -0.479 |
| ATCGAAAGGTCTAGGTGAGTATAGAGAAAGGGAA | 0.163 |
| TTACCAAGGTGAGCTGAGGTCGTTGATCCAACTC | 0.771 |
| GATACAGAGTCAAGGCCAGAGTACGCGTATTGAT | -0.627 |
| CGTCCAAGGTCAGAGAGATCAGTGAATGCCGAGT | 2.25 |

From the supplement of paper PMC6555819
